Results from PubChem BioAssay AID485346 (Sanford-Burnham Center for Chemical Genomics, 2010).
Screen size: about 330,000 compounds; about 10,000 (3%) were called active.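 How the source made its calls: active means inhibition of at least 50% at 8 µM in the primary screen; inactive means the rest.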 The full list was thinned out, with actives kept by preference.

Each compound was assayed against Protein Mdm4 (Homo sapiens) + E3 ubiquitin-protein ligase Mdm2 (Homo sapiens) (UniProt O15151+Q00987) (assay: inhibitors of human Mdm2-MdmX association, primary screen, cell-based, luminescence, split luciferase, SaOS-2, uHTS (AID 485346)). Conditions: SaOS-2 split-luciferase Mdm2/MdmX complementation, at 8 µM, active compounds read high.
Chain of Protein Mdm4 (Homo sapiens) + E3 ubiquitin-protein ligase Mdm2 (Homo sapiens) (O15151 whole entry, looked up): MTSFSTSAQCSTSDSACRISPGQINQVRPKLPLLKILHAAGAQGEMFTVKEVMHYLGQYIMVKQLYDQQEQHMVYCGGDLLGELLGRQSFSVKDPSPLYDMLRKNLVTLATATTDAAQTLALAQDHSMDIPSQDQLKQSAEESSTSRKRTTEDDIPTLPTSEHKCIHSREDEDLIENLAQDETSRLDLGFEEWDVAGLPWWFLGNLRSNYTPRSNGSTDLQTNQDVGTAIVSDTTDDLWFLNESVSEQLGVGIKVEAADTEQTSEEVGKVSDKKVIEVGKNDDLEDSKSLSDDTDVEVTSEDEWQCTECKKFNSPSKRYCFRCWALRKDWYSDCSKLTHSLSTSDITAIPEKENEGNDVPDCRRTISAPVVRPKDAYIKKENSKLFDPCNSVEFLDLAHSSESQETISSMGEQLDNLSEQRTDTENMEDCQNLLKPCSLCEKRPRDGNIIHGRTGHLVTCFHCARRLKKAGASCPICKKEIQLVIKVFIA
Chain of Protein Mdm4 (Homo sapiens) + E3 ubiquitin-protein ligase Mdm2 (Homo sapiens) (Q00987 whole entry, looked up): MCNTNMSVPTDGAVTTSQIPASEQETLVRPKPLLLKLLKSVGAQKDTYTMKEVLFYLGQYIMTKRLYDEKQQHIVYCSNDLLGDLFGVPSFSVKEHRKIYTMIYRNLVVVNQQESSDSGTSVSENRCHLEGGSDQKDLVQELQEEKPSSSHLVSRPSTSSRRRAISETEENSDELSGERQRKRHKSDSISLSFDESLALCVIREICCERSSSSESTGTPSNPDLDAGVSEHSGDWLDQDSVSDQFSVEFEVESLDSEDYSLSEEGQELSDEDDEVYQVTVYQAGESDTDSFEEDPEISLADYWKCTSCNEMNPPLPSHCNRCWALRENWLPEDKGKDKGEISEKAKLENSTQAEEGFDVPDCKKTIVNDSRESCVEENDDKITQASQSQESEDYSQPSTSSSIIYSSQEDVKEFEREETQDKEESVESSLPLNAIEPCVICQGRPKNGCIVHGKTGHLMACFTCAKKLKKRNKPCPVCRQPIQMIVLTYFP

inhibition, active:
COc1ccc(C(=O)O/N=C(\N)Cc2ccc(Cl)cc2Cl)cc1OC 97.2%
Cc1ccc(-c2nn(C(C)(C)C)c3ncnc(N)c23)cc1 79%
CCOc1cc(N2CCOCC2)c(OCC)cc1NC(=O)COc1cccc2cccnc12 90.6%
COc1ccc(-c2cc(C3CCN(c4ncccc4[N+](=O)[O-])CC3)[nH]n2)cc1 56.4%
COc1ccc(CN(C)C(=O)c2cc(-c3ccc(C)cc3C)nc3ccccc23)c(OC)c1OC 68.6%
O=c1oc2ccccc2cc1-c1cn(-c2ccccc2)c(=S)[nH]1 88.3%
CC(Nc1nc(C(F)(F)F)nc2ccccc12)c1cccs1 (stereo unspecified) 69.6%
O=c1[nH]c(CCl)nc2cc(-c3ccc(Cl)cc3)sc12 80.8%
CC(=O)c1ccc(Oc2cc(C)nc(-n3nc(C)cc3C)n2)cc1 59.2%
Cc1c(C(=O)N/N=C/c2ccccc2)[nH]c2c([N+](=O)[O-])cccc12 60%
N=c1n(CCc2ccccc2)c2ccccc2n1Cc1ccccc1F 64.2%
CN1CCN(C2Cc3ccc(Cl)cc3Sc3ccc(F)cc32)CC1 (stereo unspecified) 54.3%
COC(=O)C1=CN(C)C=C(C(=O)OC)C1c1ccc(Cl)cc1Cl 67.5%
O=C(CSc1nc2ccccc2c(=O)[nH]1)Nc1nc(-c2ccc(Br)cc2)cs1 75.5%
CC(NC(=O)c1ccc(N2CCNCC2)c([N+](=O)[O-])c1)C12CC3CC(CC(C3)C1)C2 (stereo unspecified) 101%

inhibition, inactive:
CC(=O)c1cc(NC(=O)c2ccccc2)c(=O)oc1/C=C/N(C)C -7.04%
COc1ccccc1CNC(=O)COC(=O)c1sc(C)nc1C -9.07%
COC(=O)c1ccc(Nc2ncnc3sccc23)cc1 1.96%
CCOc1ccc2c(c1)c(=O)c(S(=O)(=O)c1ccc(C)cc1)cn2CC 5.7%
COc1ccc(CNC(=O)c2ccc3oc(C(C)C)nc3c2)cc1 -34.8%
Cn1nccc1C(=O)NC1CCCc2c1cnn2-c1ccc(F)cc1F (stereo unspecified) 26.9%
O=C(CN1C(=O)c2cccc3cccc1c23)Nc1ccccc1 26.2%
COc1cccc(NC(=O)N2CCC(NC(=O)C(Cc3cccc(C)c3)NC(C)=O)CC2)c1 (stereo unspecified) 2.34%
C=CCSc1ccc(S(=O)(=O)N2CCN(C)CC2)cn1 13.1%
CC(NC(=O)c1cccc(S(=O)(=O)N2CCc3ccccc3C2)c1)c1ccco1 (stereo unspecified) 3.48%
COc1ccccc1N1CCN(S(=O)(=O)c2ccc(Cl)cc2)CC1 0.916%
CCc1ccc(OCC(O)CN2CCN(CCO)CC2)cc1 (stereo unspecified) 19.2%
CSc1nnc2ccc(-c3ccc(C)cc3)nn12 34.9%
COC(=O)CSC1=C(C#N)C(c2ccccc2OC)C(C(=O)OC)C(=O)N1 (stereo unspecified) 15.2%
Cc1ccc(S(=O)(=O)c2nnn3c2nc(N2CCN(c4ccccn4)CC2)c2ccccc23)cc1 10.2%
Cc1cccc(NC(=O)C2CCN(S(=O)(=O)c3cccc4cccnc34)CC2)c1 14%
O=C(COC(=O)Cn1[nH]c(=O)c2ccccc2c1=O)Nc1c(Cl)cccc1C(F)(F)F -4.75%
N#Cc1ccc(Oc2ccc(C(F)(F)F)cc2NC(=O)c2ccc(F)cc2)cc1 9.08%
Cc1cc(C)c(S(=O)(=O)N2C=CC(C(F)(F)F)=NCC2)c(C)c1 17.6%
CC(C#N)OC(=O)c1cccnc1SCC(=O)Nc1ccc2c(c1)OCO2 (stereo unspecified) -12.8%
Cc1ccc(NC(=O)CC2C(=O)N(Cc3ccccc3)C(=S)N2NC(=O)c2cccc(F)c2)c(C)c1 (stereo unspecified) 6.53%
Cc1ccc(C)c(N2CCN(C(=O)CCc3nc(-c4cccc(C(F)(F)F)c4)no3)CC2)c1 -17.8%
COc1ccccc1-c1c(C#N)c(N)nc2c1CCC2 -4.18%
Cc1ccc(C(=O)NCCNC(=O)c2cnccn2)cc1 18.3%
Cc1cc(C)nc(SCC(=O)c2ccc(Cl)cc2)n1 9.88%
Cc1ccc(C(=O)C(=S)N2CCOCC2)cc1 10.1%
CSc1ccccc1NC(=O)COC(=O)CCCOc1ccc(C)cc1 2.26%
COc1ccc(NC(=O)NC2CC3CCCC(C2)N3Cc2ccccc2)cc1 (stereo unspecified) 5.4%
CCOC(=O)Cc1csc(SCC(=O)Nc2ccc(C)cc2F)n1 7.22%
O=C(NCCCN1CCOCC1)c1cnn2c(-c3ccccc3)cc(-c3ccccc3)nc12 37.7%
COc1cccc(CC(=O)OCC(=O)NCc2ccc3c(c2)OCO3)c1 1.87%
O=C(NC1CCCC1)C1CCN(C(=O)Nc2cccc(Cl)c2)CC1 -30.9%
CCOc1ccc(Nc2nc(Cl)nc(N3CCN(c4ccc(OC)cc4)CC3)n2)cc1 7.3%
Cc1cc(C)cc(OCC(=O)Nc2cc(NC(=O)COc3cc(C)cc(C)c3)cc(C(=O)O)c2)c1 5.1%
CCc1ccc(CN(C)C(C)C(=O)Nc2ccc(S(=O)(=O)N3CCCC3)cc2)cc1 (stereo unspecified) 20.1%
Cc1cccc(NC(=O)C(C)SCc2ccccc2)c1 (stereo unspecified) 0.19%
O=C(CCN1C(=O)c2ccccc2C1=O)NNC(=O)c1ccc(Cl)cc1Cl -2.94%
COc1ccc(S(=O)(=O)N2CCN(CC(=O)NCC3(N4CCOCC4)CCCCC3)CC2)cc1 -0.077%
O=C(CN1CCCCCC1)NCCN1C(=O)S/C(=C\c2ccccc2Cl)C1=O 3.22%
COc1cc2cc(C(=O)N/N=C/c3cccc(OC)c3OC)[nH]c2cc1OC -21.6%
CC(C)Oc1ccc(CCC(=O)NNC(=S)NCc2ccccc2)cc1 -12.8%
COC(=O)c1ccc(/C=N/OCC(=O)Nc2cc(F)ccc2F)cc1 -13.4%
NNC(=O)c1ccc(COCC(F)(F)C(F)F)cc1 6.42%
COCCCC1CCN(C(=O)C2CCC(=O)N(C3CCCCCC3)C2)CC1 (stereo unspecified) 27.9%
C/C(=N\Nc1nc(Nc2ccccc2)nc(N2CCOCC2)n1)c1cccs1 46.5%
COc1cc2[nH]c(=S)n(CCN3CCCCC3C)c(=O)c2cc1OC (stereo unspecified) 39.9%
COc1ccc(S(=O)(=O)N2CCN(c3cnccn3)CC2)cc1 13.5%
O=C1CN(C(=O)c2cc(F)cc(F)c2)c2ccccc2N1 21%
O=C(Cc1cccc2ccccc12)NNC(=O)Nc1ccc(Cl)cc1 -10%
CCCOc1ccc(C2=CSC3=NCCN23)cc1Cl 28.9%
CCN(CC(=O)Nc1c(F)cccc1F)C(=O)c1ccc(-c2ccccc2)cc1 -3.86%
O=C(CC1C(=O)NCCN1CC(c1ccccc1)c1ccccc1)NCC1CCOCC1 (stereo unspecified) 15.7%
COc1ccc(C(=O)Cc2cnn(-c3ccccc3)c2)c(O)c1 -156%
Cc1ccc(N(Cc2ccc(C(=O)Nc3ccccc3C(=O)NCc3ccco3)cc2)S(C)(=O)=O)cc1C 38.7%
CCCC(=O)NC(C)C(c1cccs1)N1CCN(c2ccccc2)CC1 (stereo unspecified) 18.2%
CCOc1ccc(-c2nc(N)ncc2-c2ccccc2OC)c(O)c1 11.3%
COCCNC(=O)C(OC(=O)c1cccs1)c1ccc(F)cc1 (stereo unspecified) 4.05%
CCOc1ccccc1C(=O)NC1CC2CCCC(C1)N2Cc1ccccc1 (stereo unspecified) -3.94%
COc1ccc(Oc2cn[nH]c2-c2ccc(OC)cc2O)cc1 14.4%
O=C(NC1(C(F)(F)F)NC(=O)N(Cc2cccnc2)C1=O)c1ccccc1Cl (stereo unspecified) 1.79%
CCOC(=O)CSc1nncc2ccc(OC)c(OC)c12 0.893%
Cc1ccc(CNC(=O)Cn2cnc3c(NCc4ccccc4)ncnc32)o1 28.2%
Cc1ccc2nc3c(cc(C(=O)NCCc4ccccc4)c(=N)n3CC3CCCO3)c(=O)n2c1 (stereo unspecified) 27.8%
Cc1ccc(C)c(-n2nnnc2SCC(=O)c2c(N)n(C)c(=O)n(C)c2=O)c1 24.7%
Cc1cc(C(=O)N/N=C/c2ccccn2)c2ccccc2n1 -15.6%
COc1ccc(-c2nc3cnccn3c2NC2CCCCC2)cc1-c1cccc(Cl)c1 34.9%
COC(=O)c1cc(OC)ccc1-c1ccc(OC)cc1 21.1%
COC(=O)c1ccccc1NC(=O)C1(S(=O)(=O)c2ccc(Cl)cc2)CC1 -0.27%
NC(=O)c1c(NC(=O)CSc2nnc(-c3ccco3)n2N)sc2c1CCCC2 22.2%
N#Cc1ccc(C2=CC(=O)C[C@H](c3ccc(Cl)cc3)C2)cc1 -22.1%
CC(=O)c1cc(CN2CCC(C(=O)Nc3cccc(-c4cscn4)c3)CC2)cs1 19.1%
CCN(CC(=O)N1CCCC1)S(=O)(=O)c1ccc(F)cc1 -4.05%
CCc1ccc(C(CNc2nc(C(F)(F)F)nc3ccccc23)N(C)C)cc1 (stereo unspecified) 20.9%
C=C(C)C(=O)Nc1cccc(C2=NOC3(C2)C[C@H](C(N)=O)N(C(=O)C(c2ccccc2)c2ccccc2)C3)c1 (stereo partly specified) 16.4%
O=C(Cc1ccc(S(=O)(=O)N2CCOCC2)s1)NCCOc1ccccc1F 11.2%
CCCCC(c1nnnn1CS(=O)(=O)c1ccc(C)cc1)N1CCC(C(N)=O)CC1 (stereo unspecified) 20%
